Data on 29 compounds can be found in PubChem BioAssay (EPA / NIEHS).

In general, AC50 refers to the midpoint of the concentration-response curve, whichever way the signal moves.

SMILES strings stand for the structures. Results filed as inconclusive are left out. The source made the active and inactive calls. Rule for the calls, unless noted: active = hit-call score of the fitted dose curve at least 0.9, where 1 is the maximum; inconclusive = response in the unintended direction; inactive = score below 0.9.

Chain of Estrogen receptor (Homo sapiens) (P03372 whole entry, looked up): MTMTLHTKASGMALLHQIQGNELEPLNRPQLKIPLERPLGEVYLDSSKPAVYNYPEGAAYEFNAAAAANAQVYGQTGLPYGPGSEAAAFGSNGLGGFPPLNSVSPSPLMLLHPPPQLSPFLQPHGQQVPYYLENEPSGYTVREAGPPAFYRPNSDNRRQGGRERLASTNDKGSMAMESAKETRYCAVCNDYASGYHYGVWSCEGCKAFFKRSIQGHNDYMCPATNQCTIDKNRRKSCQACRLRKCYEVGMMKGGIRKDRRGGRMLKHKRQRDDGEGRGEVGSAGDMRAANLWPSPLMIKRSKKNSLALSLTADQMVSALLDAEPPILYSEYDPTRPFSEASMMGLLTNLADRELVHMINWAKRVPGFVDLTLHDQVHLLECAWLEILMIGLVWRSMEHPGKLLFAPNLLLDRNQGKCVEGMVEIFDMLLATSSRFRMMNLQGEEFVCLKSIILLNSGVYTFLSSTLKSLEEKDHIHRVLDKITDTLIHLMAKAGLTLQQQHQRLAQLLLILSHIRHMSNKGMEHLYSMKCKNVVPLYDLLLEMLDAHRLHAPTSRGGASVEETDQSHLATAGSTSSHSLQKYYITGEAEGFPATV

The target in the first test is Estrogen receptor (Homo sapiens) (UniProt P03372). As to the kind of experiment: OT_ERa_GFPERaERE_0480: Odyssey Thera (OT) 8-hour HeLa Transcription Induction Assay for Estrogen Receptor (AID 2283381; active = hit-call score of the fitted dose curve at least 0.9, where 1 is the maximum; inactive = score below 0.9). Summed up:
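Cells (HeLa) receive compound; after 8 h, reporter fluorescence is imaged and quantified by high-content analysis. Gain-of-signal relative to DMSO gives the endpoint.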
Turning to `Cc1cccc(Nc2cc(Cl)nc(SCC(=O)O)n2)c1C`, the result was inactive.

Turning to `CCCCCCCCCCC`, the result was inactive.

Turning to `CCCCCCCCCCCC(=O)OC`, the outcome was inactive.

In the case of `c1cc(-c2ccncc2)ccn1`, the compound was classed as inactive.

On to `Nc1ccc(S(=O)(=O)c2ccc(N)cc2)cc1`, for which the compound was classed as inactive.

As to `O=[N+]([O-])C(CO)(CO)CO`, the call was inactive.

As for `CC=Cc1ccc(O)c(OC)c1`, the AC50 was 76.2 µM (active).

As for `C=CCOC(=O)c1ccccc1C(=O)OCC=C`, the result was inactive.

As to `CCc1c(C(=O)NN2CCCCC2)nn(-c2ccc(Cl)cc2Cl)c1-c1ccc(Br)cc1`, the compound was called inactive.

For the compound `CCCc1cc(=O)[nH]c(=S)[nH]1`, the outcome was inactive.

In the case of `CN1CCCC1=O`, the compound was classed as inactive.

On to `C[C@]12C=CC(=O)C=C1CC[C@@H]1[C@@H]2C(=O)C[C@@]2(C)[C@H]1CC[C@]2(O)C(=O)CO`, for which the call was inactive.

As to `CNCc1cc(F)ccc1Oc1ccc(Cl)c(Cl)c1`, the AC50 is 75.6 µM (active).

Consider `COC(=O)c1ccc(O)cc1`, for which the compound was called inactive.

Regarding `CC(=O)C(C)=CC1C(C)=CCCC1(C)C` (configuration not stated), the call was inactive.

Turning to `Cc1c(C(=O)O)c(O)cc2c1C(=O)c1c(O)c([C@@H]3O[C@H](CO)[C@@H](O)[C@H](O)[C@H]3O)c(O)c(O)c1C2=O`, the compound was classed as inactive.

For the compound `Nc1nc(N)c2nc(CNc3ccc(C(=O)N[C@@H](CCC(=O)O)C(=O)O)cc3)cnc2n1`, the result was inactive.

Consider `O=C(O)Cc1ccccc1Nc1c(Cl)cccc1Cl`, for which the compound was classed as inactive.

In the case of `Cc1ccc(C)c(O)c1C`, the compound was classed as inactive.

`CCCCN(CCCC)CCCC`: the result was inactive.

On to `CCCCCC(=O)O`, for which the compound was called inactive.

In the case of `CCCCCCCCCCCCCO`, the call was inactive.

On to `CC1(C)CC(N=C=O)CC(C)(CN=C=O)C1` (configuration not stated), for which the result was inactive.

Consider `COc1ccc2c(c1)c(CC(=O)O)c(C)n2C(=O)c1ccc(Cl)cc1`, for which the compound was called inactive.

Turning to `O=c1c(O)c(-c2ccc(O)c(O)c2)oc2cc(O)cc(O)c12`, the call was inactive.

Regarding `CN[C@H]1CC[C@@H](c2ccc(Cl)c(Cl)c2)c2ccc(S(N)(=O)=O)cc21`, the AC50 was 12.3 µM (active).

`Cc1ccc2ncccc2c1`: the outcome was inactive.

For the compound `CC1=C(/C=C/C(C)=C/C=C/C(C)=C/CO)C(C)(C)CCC1`, the compound was classed as inactive.

`C=CCc1ccc(O)c(OC)c1`: the call was inactive.

The target is the same in the next test. As to the kind of experiment: OT_ERa_GFPERaERE_0120: Odyssey Thera (OT) 2-hour HeLa Transcription Induction Assay for Estrogen Receptor (AID 2283382). Summed up: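 Measures ESR1 pathway reporter gain-of-signal in HeLa cells after a 2-hour treatment, detected as fluorescent protein induction by microscopy, DMSO as baseline.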
Consider `Cc1cccc(Nc2cc(Cl)nc(SCC(=O)O)n2)c1C`, for which the compound was called inactive.

`CCCCCCCCCCC`: the call was inactive.

As for `CCCCCCCCCCCC(=O)OC`, the call was inactive.

For `c1cc(-c2ccncc2)ccn1`, the outcome was inactive.

For `Nc1ccc(S(=O)(=O)c2ccc(N)cc2)cc1`, the outcome was inactive.

Take `O=[N+]([O-])C(CO)(CO)CO`: the result was inactive.

For `CC=Cc1ccc(O)c(OC)c1`, the compound was classed as inactive.

With `C=CCOC(=O)c1ccccc1C(=O)OCC=C`, the half-maximal activity concentration (AC50) is 69.7 µM (active).

`CCc1c(C(=O)NN2CCCCC2)nn(-c2ccc(Cl)cc2Cl)c1-c1ccc(Br)cc1`: the outcome was inactive.

Turning to `CCCc1cc(=O)[nH]c(=S)[nH]1`, the outcome was inactive.

As to `CN1CCCC1=O`, the call was inactive.

Regarding `C[C@]12C=CC(=O)C=C1CC[C@@H]1[C@@H]2C(=O)C[C@@]2(C)[C@H]1CC[C@]2(O)C(=O)CO`, the compound was classed as inactive.

As for `CNCc1cc(F)ccc1Oc1ccc(Cl)c(Cl)c1`, the AC50 is 70.5 µM (active).

For the compound `COC(=O)c1ccc(O)cc1`, the compound was called inactive.

Turning to `CC(=O)C(C)=CC1C(C)=CCCC1(C)C` (configuration not stated), the AC50 was 12.3 µM (active).

`Cc1c(C(=O)O)c(O)cc2c1C(=O)c1c(O)c([C@@H]3O[C@H](CO)[C@@H](O)[C@H](O)[C@H]3O)c(O)c(O)c1C2=O`: the result was inactive.

Take `Nc1nc(N)c2nc(CNc3ccc(C(=O)N[C@@H](CCC(=O)O)C(=O)O)cc3)cnc2n1`: the compound was classed as inactive.

With `O=C(O)Cc1ccccc1Nc1c(Cl)cccc1Cl`, the compound was classed as inactive.

For the compound `Cc1ccc(C)c(O)c1C`, the compound was called inactive.

For the compound `CCCCN(CCCC)CCCC`, the result was inactive.

For the compound `CCCCCC(=O)O`, the compound was called inactive.

In the case of `CCCCCCCCCCCCCO`, the compound was called inactive.

Take `CC1(C)CC(N=C=O)CC(C)(CN=C=O)C1` (configuration not stated): the outcome was inactive.

Take `COc1ccc2c(c1)c(CC(=O)O)c(C)n2C(=O)c1ccc(Cl)cc1`: the outcome was inactive.

For the compound `O=c1c(O)c(-c2ccc(O)c(O)c2)oc2cc(O)cc(O)c12`, the AC50 was 23.4 µM (active).

As to `CN[C@H]1CC[C@@H](c2ccc(Cl)c(Cl)c2)c2ccc(S(N)(=O)=O)cc21`, the call was inactive.

As to `Cc1ccc2ncccc2c1`, the compound was called inactive.

For the compound `CC1=C(/C=C/C(C)=C/C=C/C(C)=C/CO)C(C)(C)CCC1`, the outcome was inactive.

Take `C=CCc1ccc(O)c(OC)c1`: the outcome was inactive.

For a further test, the target named is Bile acid receptor (Homo sapiens) (UniProt Q96RI1). As to the kind of experiment: OT_FXR_FXRSRC1_0480: Odyssey Thera (OT) 8-hour HEK293T Protein-Complementation Assay for Farnesoid X receptor/SRC-1 Co-activator (AID 2283383). Summed up: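 Co-activator recruitment to FXR was measured in living HEK293T cells, where interaction of the two fused partners restored an active fluorescent reporter. Signal gain after 8 h treatment was referenced to DMSO.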
Chain of Bile acid receptor (Homo sapiens) (Q96RI1 whole entry, looked up, the tested form may be a part): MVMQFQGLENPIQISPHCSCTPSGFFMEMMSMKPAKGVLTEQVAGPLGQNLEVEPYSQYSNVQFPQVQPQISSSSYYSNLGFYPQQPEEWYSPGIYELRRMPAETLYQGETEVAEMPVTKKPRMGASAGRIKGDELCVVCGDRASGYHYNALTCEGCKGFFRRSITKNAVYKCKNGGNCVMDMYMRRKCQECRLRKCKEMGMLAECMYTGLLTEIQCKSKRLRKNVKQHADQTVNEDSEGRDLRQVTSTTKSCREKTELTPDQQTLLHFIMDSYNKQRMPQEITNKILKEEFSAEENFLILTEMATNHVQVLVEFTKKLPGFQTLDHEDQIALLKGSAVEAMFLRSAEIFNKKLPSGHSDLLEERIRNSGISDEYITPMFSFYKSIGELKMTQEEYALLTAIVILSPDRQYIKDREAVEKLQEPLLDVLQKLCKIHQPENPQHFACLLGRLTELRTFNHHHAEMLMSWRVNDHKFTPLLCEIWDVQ
Regarding `CCCCCCCCCCCC(=O)OC`, the call was inactive.

As for `Nc1ccc(S(=O)(=O)c2ccc(N)cc2)cc1`, the result was inactive.

`C=CCOC(=O)c1ccccc1C(=O)OCC=C`: the outcome was inactive.

With `CCc1c(C(=O)NN2CCCCC2)nn(-c2ccc(Cl)cc2Cl)c1-c1ccc(Br)cc1`, the call was inactive.

Take `Cc1c(C(=O)O)c(O)cc2c1C(=O)c1c(O)c([C@@H]3O[C@H](CO)[C@@H](O)[C@H](O)[C@H]3O)c(O)c(O)c1C2=O`: the compound was called inactive.

For `Nc1nc(N)c2nc(CNc3ccc(C(=O)N[C@@H](CCC(=O)O)C(=O)O)cc3)cnc2n1`, the outcome was inactive.

As for `O=C(O)Cc1ccccc1Nc1c(Cl)cccc1Cl`, the outcome was inactive.

Take `CCCCN(CCCC)CCCC`: the call was inactive.

`CC1(C)CC(N=C=O)CC(C)(CN=C=O)C1` (configuration not stated): the compound was classed as inactive.
